Inconclusive results are not listed. Activity calls are given as the source filed them. Calls follow the shape of the dose curve; as a rule, active = well fitted inhibition curve with a large enough effect; inconclusive = small, poorly fitted or top-dose-only effect; inactive = flat fitted curve, though single readings scatter.

For the first experiment, the system named is HACAT. In words: qHTS assay to identify novel small-molecules to repurpose for Merkel cell carcinoma treatment (AID 1296009). Also: nearly all actives have a fitted effect of over 60% in size. As to conditions: MCC and control cell lines, CellTiter-Glo viability, 72 h; at 44.8 µM (top of the series) unless noted. Put shortly:
(§1)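 After compound transfer in DMSO, plates were kept 72 hr at 37 degree celsius. Luminescent ATP signal from CellTiter-Glo served as viability measure, normalized against DMSO and no-cell controls.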
(Quantitative high-throughput screening tests each substance at several concentrations.)
Regarding `NC1=NC(=O)N2CC12` (stereo not drawn), the outcome was inactive.
Still for that read-out and setting: the result for `CCCC[N+]1(C)[C@H]2CC(OC(=O)[C@H](CO)c3ccccc3)C[C@H]1[C@H]1O[C@H]12` (stereo partly drawn) reads “inactive”; that for `COC(C)(C)CCCC(C)C/C=C/C(C)=C/C(=O)OC(C)C` (stereo not drawn), “inactive”; that for `O=C(O)COc1ccccc1`, “inactive”.
Still for that read-out and setting: with `C[C@]12Cc3cn[nH]c3C[C@@H]1CC[C@@H]1[C@H]2CC[C@@]2(C)[C@H]1CC[C@]2(C)O` the entry was “inactive”.

The next experiment deals with HEK293T. The description is as above. As to conditions: MCC and control cell lines, CellTiter-Glo viability, 72 h; at 44.8 µM (top of the series) unless noted. Put shortly: as §1
For orientation: Cellular ATP, detected with luciferase, serves as a proxy for viable cell number.
Consider `CN[C@@H](C)[C@H](O)c1ccccc1`, for which the result was inactive.
The same measure, in the same setting: with `C=CC(=O)NCNC(=O)C=C` the entry was “inactive [at 92 µM]”; with `CC1=C(C(=O)O)N2C(=O)[C@@H](N)[C@H]2SC1`, “inactive [at 17.4 µM]”; with `O=S(=O)(O)C(F)(F)C(F)(F)C(F)(F)C(F)(F)F`, “inactive [at 92 µM]”.
With `C[C@]12CC[C@@H]3[C@@H](CCC4=CC(=O)CC[C@@H]43)[C@@H]1CC[C@@H]2OC(=O)CCc1ccccc1`, the result was inactive.
Same read-out and setting: with `NC1CC1c1ccccc1` (stereo not drawn) the entry was “inactive”; with `O=C1C=CC[C@@H]2[C@H]3CCCN4CCC[C@@H](CN12)[C@@H]34`, “inactive”; with `O=[N+]([O-])/N=C1\NCCN1Cc1ccc(Cl)nc1`, “inactive”.

The values above are taken from PubChem BioAssay (NCATS).
